Results on 20 compounds are retold here after PubChem BioAssay (NCI).

Among the test systems are DU-145 prostate; K-562 leukemia; MALME-3M melanoma; MDA-MB-231 breast; RXF 393 renal; SF-268 CNS; SF-295 CNS; SF-539 CNS; UACC-257 melanoma; M14 melanoma.
What all share (test): NCI-60 one-dose screen, 48 h (100 = growth as untreated, 0 = no growth, -100 = all killed)
Conditions in all cases: 10 µM unless noted

This is part of a sample that, as a whole, favours compounds with a hit. Of some 83,000 tested, about 20% had one in any assay.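 Assay: single dose, 48 h. Readout: percent growth (0 = no net growth; negative = cell death). Active: <10.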 A number with no mark means an inactive call. The source made the active and inactive calls.

For the compound `COc1cc2c(c(OC)c1OC)-c1ccc(OC)c(=O)cc1[C@@H](NC(=O)CCl)CC2`, the growth in the assay with DU-145 prostate was -18% (active); in the assay with K-562 leukemia, 22.1%; with MALME-3M melanoma it was 91.8%; in the assay on MDA-MB-231 breast, 4.86% (active); with RXF 393 renal, -12.6% (active); in the assay on SF-268 CNS, 23.2%. For the same compound, the growth with SF-295 CNS was 25.1%; with SF-539 CNS, 4.53% (active); in the assay with UACC-257 melanoma, 60.1%; with M14 melanoma it was -47.2% (active).
On to `N#Cc1c(-c2cccs2)cc(-c2cccnc2)[nH]c1=O`, for which the growth in the assay with DU-145 prostate is 109%; with K-562 leukemia, 98.2%; in the assay with MALME-3M melanoma it was 104%; in the assay on MDA-MB-231 breast, 105%; in the assay with RXF 393 renal it was 101%; with SF-268 CNS it was 100%. The growth in the assay on SF-295 CNS is 101%; in the assay on SF-539 CNS, 95.5%; with UACC-257 melanoma it was 97.1%; in the assay on M14 melanoma it was 106%.
`CS(=O)(=O)C1=CN(CCO)C(=O)N2CCCN=C12`: the growth was 105% in the assay on DU-145 prostate; 118% in the assay on K-562 leukemia; 96.2% in the assay with MALME-3M melanoma; 98.6% in the assay on MDA-MB-231 breast; 106% with RXF 393 renal; 97.2% in the assay with SF-268 CNS. In addition, the growth was 105% in the assay with SF-295 CNS, 102% in the assay with SF-539 CNS, 105% with UACC-257 melanoma and 98.9% in the assay with M14 melanoma.
As to `Cc1ccc(-c2nc(/C=C3/C(=O)Nc4ccccc43)c3ccccn23)cc1`, the growth in the assay with DU-145 prostate was -16.3% (active); with K-562 leukemia, 81.5%; with MALME-3M melanoma, 116%; with MDA-MB-231 breast, 85.2%; in the assay with RXF 393 renal, 38.2%; in the assay with SF-268 CNS, 88%. The growth with SF-295 CNS was 91.9%; in the assay on SF-539 CNS, 94.8%; with UACC-257 melanoma, 102%; in the assay on M14 melanoma, 92.3%.
With `O=C1CC(N2C(=O)/C(=C/C(Cl)=C\c3ccc([N+](=O)[O-])cc3)SC2=S)C(=O)N1c1ccc(Cl)cc1` (stereo not given), the growth in the assay on DU-145 prostate is 22.4%; in the assay on K-562 leukemia, 6.26% (active); in the assay with MALME-3M melanoma, 22.9%; with MDA-MB-231 breast, -3.07% (active); in the assay on RXF 393 renal it was -64.1% (active); in the assay with SF-268 CNS it was 21.8%. For the same compound, the growth in the assay on SF-295 CNS is 40.7%; in the assay on SF-539 CNS, 15.9%; in the assay on UACC-257 melanoma, 57.8%; in the assay with M14 melanoma it was 23.9%.
As for `CCN(CC)CCOc1ccc(C(=C(C)c2ccc(Cl)cc2)c2ccc(OCCN(CC)CC)cc2)cc1`, the growth is -36.4% (active) in the assay on DU-145 prostate; -37.2% (active) in the assay on K-562 leukemia; -84.1% (active) in the assay with MALME-3M melanoma; -84.9% (active) in the assay on MDA-MB-231 breast; -73.7% (active) in the assay on RXF 393 renal; -37.9% (active) with SF-268 CNS. Further, the growth in the assay on SF-295 CNS is -77.6% (active); with SF-539 CNS, -92.6% (active); with UACC-257 melanoma, -69.9% (active); in the assay with M14 melanoma it was -89.8% (active).
For `C=C(C)[C@@H]1CC[C@]2(C)[C@H](CC=C3[C@@H]4[C@H](C)[C@@H](C)CC[C@]4(CO)CC[C@]32C)[C@@]1(C)CCCN`, the growth in the assay with DU-145 prostate was 28.4%; in the assay on K-562 leukemia, 1.75% (active); with MALME-3M melanoma, -79.1% (active); with MDA-MB-231 breast it was 3.87% (active); with RXF 393 renal, 21.7%; in the assay on SF-268 CNS it was 59%. Also, the growth was 77.2% in the assay on SF-295 CNS, 13% with SF-539 CNS, -56.7% (active) in the assay on UACC-257 melanoma and -46.2% (active) with M14 melanoma.
As to `Cc1oc(-c2ccc(Cl)cc2)nc1/C=C/C(=O)c1ccccc1`, the growth in the assay on DU-145 prostate is 109%; in the assay with K-562 leukemia it was 99.1%; with MALME-3M melanoma, 97.6%; with MDA-MB-231 breast, 101%; in the assay with RXF 393 renal, 106%; in the assay on SF-268 CNS it was 97.1%. Besides, the growth was 99.9% in the assay on SF-295 CNS, 99.5% with SF-539 CNS, 106% in the assay on UACC-257 melanoma and 104% in the assay with M14 melanoma.
With `CN1CCN(c2ccc(NC(=O)c3cncnc3Nc3ccc(OCc4ccccn4)c(Cl)c3)cc2)CC1`, the growth is 56.5% with DU-145 prostate; -21.4% (active) in the assay with K-562 leukemia; -55.1% (active) in the assay with MALME-3M melanoma; -11.2% (active) with MDA-MB-231 breast; 27.9% in the assay on RXF 393 renal; 68.9% in the assay with SF-268 CNS. The growth was 61% in the assay on SF-295 CNS, -12.7% (active) in the assay on SF-539 CNS, 39% in the assay on UACC-257 melanoma and -72.8% (active) in the assay with M14 melanoma.
For the compound `C#COc1cccc(Nc2ncnc3ncc(NC(=O)CCl)cc23)c1`, the growth in the assay on DU-145 prostate is 8.37% [6.25 µM] (active); in the assay with K-562 leukemia, 15.3% [6.25 µM]; in the assay on MALME-3M melanoma it was 37.1% [6.25 µM]; in the assay with MDA-MB-231 breast, -4.91% [6.25 µM] (active); with RXF 393 renal it was -12.9% [6.25 µM] (active); in the assay with SF-268 CNS, -6.57% [6.25 µM] (active). In addition, the growth in the assay with SF-295 CNS was 33.5% [6.25 µM]; with SF-539 CNS, 0.882% [6.25 µM] (active); in the assay with UACC-257 melanoma, 59.4% [6.25 µM]; in the assay on M14 melanoma it was 35.8% [6.25 µM].
As for `COc1cc(-c2nc(SCCC(C)C)nc(Nc3ccccc3Cl)c2C#N)cc(OC)c1OC`, the growth in the assay on DU-145 prostate was 97.7%; with K-562 leukemia, 95.1%; with MALME-3M melanoma it was 105%; in the assay with MDA-MB-231 breast it was 81.5%; in the assay with RXF 393 renal, 117%; in the assay with SF-268 CNS it was 85.7%. Further, the growth was 100% in the assay on SF-295 CNS, 95.6% in the assay with SF-539 CNS, 127% in the assay with UACC-257 melanoma and 96.6% in the assay with M14 melanoma.
As to `O=C1Nc2ccccc2/C1=C\c1nc(-c2ccccc2)n2ccccc12`, the growth in the assay on DU-145 prostate is 86.4%; in the assay on K-562 leukemia, 77.2%; with MALME-3M melanoma it was 119%; in the assay on MDA-MB-231 breast, 60.6%; in the assay with RXF 393 renal, 78%; with SF-268 CNS, 93.9%. The growth in the assay on SF-295 CNS was 97.6%; in the assay with SF-539 CNS, 101%; in the assay with UACC-257 melanoma, 124%; in the assay on M14 melanoma it was 79.8%.
With `O=C(/C=C/c1ccccc1)c1cccc(OCCCOc2cccc(C(=O)/C=C/c3ccccc3)c2)c1`, the growth was 100% in the assay on DU-145 prostate; 46.4% in the assay with K-562 leukemia; 107% with MALME-3M melanoma; 97.4% in the assay with MDA-MB-231 breast; 94.9% in the assay with RXF 393 renal; 104% in the assay on SF-268 CNS. Besides, the growth in the assay with SF-295 CNS was 94.2%; in the assay with SF-539 CNS it was 107%; in the assay with UACC-257 melanoma, 96.4%; in the assay with M14 melanoma, 95%.
Turning to `CN(C)CCNC(=O)c1cccc(-c2cnc3ccc(-c4ccc5c(c4)OCO5)nn23)c1`, the growth in the assay with DU-145 prostate was 66.5%; with K-562 leukemia it was 1.77% (active); in the assay on MALME-3M melanoma it was 88.7%; in the assay with MDA-MB-231 breast, 77.9%; with RXF 393 renal, 42.3%; in the assay with SF-268 CNS it was 76.7%. In addition, the growth in the assay on SF-295 CNS is 106%; in the assay with SF-539 CNS, 66.9%; in the assay on UACC-257 melanoma it was 108%; with M14 melanoma, 67.7%.
On to `COc1cc(N2C(=O)[C@H](O)C2c2ccc(SC)cc2)cc(OC)c1OC` (stereo not given in full), for which the growth in the assay with DU-145 prostate is 3.72% (active); with K-562 leukemia, 5.68% (active); with MALME-3M melanoma it was 71.7%; in the assay on MDA-MB-231 breast it was 30.3%; in the assay on RXF 393 renal, 15.3%; in the assay on SF-268 CNS, 28.1%. In addition, the growth is 10.1% in the assay with SF-295 CNS, 16.3% in the assay on SF-539 CNS, 42.1% in the assay on UACC-257 melanoma and 6.4% (active) in the assay on M14 melanoma.
`O=C(Cn1c(-c2ccc([N+](=O)[O-])cc2)nc2ccccc21)NNC(=O)c1cccnc1`: the growth with DU-145 prostate is 90.3%; with K-562 leukemia it was 63.4%; in the assay with MALME-3M melanoma it was 105%; in the assay with MDA-MB-231 breast, 92.4%; in the assay on RXF 393 renal, 98.7%; with SF-268 CNS, 89.2%. The growth was 83.4% with SF-295 CNS, 88.9% in the assay with SF-539 CNS, 86.7% in the assay with UACC-257 melanoma and 91% in the assay on M14 melanoma.
On to `CC(C)c1ccc(COCc2cc(CN3CCCC3)c(O)c3ncccc23)cc1`, for which the growth in the assay with DU-145 prostate is 18.6%; in the assay with K-562 leukemia, 3.96% (active); in the assay with MALME-3M melanoma, 8.44% (active); in the assay on MDA-MB-231 breast, 8.36% (active); in the assay with RXF 393 renal it was 3.03% (active); with SF-268 CNS, 8.66% (active). Also, the growth in the assay on SF-295 CNS was 4.84% (active); with SF-539 CNS, -22.1% (active); in the assay with UACC-257 melanoma, -12.8% (active); in the assay on M14 melanoma, -6.21% (active).
For the compound `C=C(C)[C@@H]1CC[C@]2(C(=O)NCCNCCN)CC[C@]3(C)[C@H](CC[C@@H]4[C@@]5(C)C/C(=C/c6ccncc6)C(=O)C(C)(C)[C@@H]5CC[C@]43C)[C@@H]12`, the growth with DU-145 prostate is 106%; in the assay with K-562 leukemia, 86.4%; in the assay on MALME-3M melanoma, 106%; in the assay on MDA-MB-231 breast, 96.7%; in the assay with RXF 393 renal, 103%; in the assay on SF-268 CNS, 88.5%. Also, the growth is 100% in the assay on SF-295 CNS, 95.1% in the assay with SF-539 CNS, 105% in the assay on UACC-257 melanoma and 89.8% in the assay on M14 melanoma.
For `COc1ccc2[nH]cc(C(c3cc(F)cc(F)c3)c3c[nH]c4ccc(OC)cc34)c2c1`, the growth with DU-145 prostate was 95.9%; with K-562 leukemia, 59%; with MALME-3M melanoma, 206%; with MDA-MB-231 breast, 78.8%; in the assay on RXF 393 renal, 80.5%; in the assay with SF-268 CNS it was 80%. Further, the growth is 79.1% with SF-295 CNS, 93.4% in the assay on SF-539 CNS, 84.3% in the assay on UACC-257 melanoma and 86.6% in the assay on M14 melanoma.
Consider `CCOC(=O)CSc1ncnc2c1c(-c1ccccc1)c(-c1ccccc1)n2-c1ccc(C)cc1`, for which the growth in the assay with DU-145 prostate was 74.4%; with K-562 leukemia, 38%; in the assay on MALME-3M melanoma it was 62.1%; in the assay on MDA-MB-231 breast, 85.7%; with RXF 393 renal, 105%; with SF-268 CNS, 86.2%. Further, the growth in the assay with SF-295 CNS is 76.2%; in the assay on SF-539 CNS, 86.2%; with UACC-257 melanoma it was 51.9%; with M14 melanoma it was 75.6%.
